# Nrf2 activator = activates Nrf2 signaling; AREc32 ARE-luciferase reporter (MCF7-derived line), luminescence, 24 h; Potency, µM (titrated, usually from 46.1 µM), hits mostly activators; 410,000 compounds, 0.31% hits; AID 624171; note: nearly all actives have a fitted effect of over 65% in size
#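 Quantitative high-throughput format: AREc32 reporter cells, 1000 per well, received compound by pin transfer and were incubated 24 hr at 37 deg C, 5% CO2, before Steady-Glo luminescence detection.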
# ATXN2 expr inh = reduces ATXN2 reporter expression in HEK-293 cells | HEK-293 ATXN2-luciferase reporter, luminescence, 24 h | Potency, µM (highest dose often 57 µM), most hits filed as inhibitors | 360,000 compounds, 0.72% hits | AID 1745845; note: nearly all actives have a fitted effect of over 55% in size
#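 qHTS (up to 57 uM final) was run with 24 h compound exposure of reporter cells at 37 °C. Each well was multiplexed: SteadyGlo luminescence measured ATXN2-luciferase expression after a fluorogenic Gly-Phe-AFC viability readout (25 uM final).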
# Nrf2 block = Nrf2 pathway inhibition; A549 ARE-Fluc reporter, luciferase luminescence, 18-24 h; Potency, µM (highest dose often 46 µM), actives largely listed as inhibitors; 360,000 compounds, 2.1% hits; note: nearly all actives have a fitted effect of over 60% in size
#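 Concentration-response testing used A549 ARE_Fluc cells at 5000 cells/well. Following an 18-24 h compound incubation, viability was read by fluorescence (Ex 405/Em 525) and luciferase output by luminescence.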
# S2 tox = cell viability loss in ATXN counter-screen. S2 cells (HEK-293 line with an ATXN2-luciferase reporter) viability, CellTiter-Fluor protease fluorescence, 24 h. Potency, µM (top dose mostly 56.7 µM), hits mostly cytotoxic. 400,000 compounds, 0.49% hits; note: nearly all actives have a fitted effect of over 40% in size
# A549 viability = A549 cytotoxicity, counter-screen for Nrf2 inhibitors; A549 ARE-Fluc cells, CellTiter-Fluor viability, 18-24 h; Potency, µM (highest dose often 46 µM), usual class: inhibitors; 390,000 compounds, 0.16% hits
#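 A549 ARE-Fluc cells in 5% FBS OPTI-MEM, 5000 cells/well, rested 2 h then exposed to compounds in concentration-response for 18-24 h at 37 °C. Viability by CellTiter-Fluor fluorescence (Ex 405/Em 525) after 30 min; luciferase luminescence (BugLite, 15 min, RT) read afterwards.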
# Hits are given with their value; – = inactive; ? = inconclusive; · = not tested or not shown; ! = a repeat was not active; [ ] = remark or other dose. Only some compounds are listed: those with a hit (about 2.9% of all), similar ones and a draw of the others. Calls come from the whole dose curve; as a rule, active = well fitted curve in the direction sought with a large enough effect; inconclusive = small, poorly fitted or top-dose-only effect, or another doubt; inactive = no such curve, though single readings can be large; an effect the other way counts as inactive or inconclusive.
SMILES,Nrf2 activator,ATXN2 expr inh,Nrf2 block,S2 tox,A549 viability
CC(=O)c1c(C)[nH]c(C(=O)OCc2nnc(-c3ccccc3)o2)c1C,–,–,20.6µM,–,–
O=C(CCCc1ccccc1)c1ccc2c(c1)OCCO2,–,10µM,?,–,–
CC(C)(C)OC(=O)N1CCCC1C(=O)NC1COC2CC(n3cc(F)c(=O)[nH]c3=O)OC12 (configuration not stated),·,·,–,·,–
O=C(CSc1nc2cc(Cl)ccc2s1)Nc1cccc(S(=O)(=O)N2CCOCC2)c1,–,–,23µM,–,–
COc1ccc(-c2oc3ncn(CCN4CCOCC4)c(=N)c3c2-c2ccc(OC)cc2)cc1,–,?,16µM,?,–
Cc1oc(-c2cccc(Cl)c2)nc1CSCC(=O)NCc1ccccc1Cl,–,·,23µM,·,?
CC(C)N(C(=O)CSc1nc2ccccc2n1-c1ccccc1)C(C)C,–,–,–,–,–
CC(=Nc1ccc(O)cc1)c1sc2ccccc2c1O,?,–,?,–,–
O=C(C[C@H]1C[C@H](C(=O)N2CCOCC2)[C@@]2(CCC3CCCC3)c3[nH]c4ccc(Cl)cc4c3CCN2C1=O)NCC12CC3CC(CC(C3)C1)C2,–,–,?,–,–
COC(=O)C1CCN(Cc2ccc3c(c2)CN(C(=O)c2ccc4nc(C)c(C)nc4c2)CCO3)CC1,·,·,·,–,·
CCc1ccc(-n2nc(C)c3c(C(=O)N4CCN(c5ccccc5)CC4)cc(C)nc32)cc1,–,–,18.4µM,?,–
O=C(OCC(COC(=O)c1cccnc1)(COC(=O)c1cccnc1)COC(=O)c1cccnc1)c1cccnc1,·,–,·,–,·
CCOC(=O)C1=C(CN2CCN(c3ccc(OC)cc3)CC2)NC(=O)NC1c1ccc(Cl)cc1 (configuration not stated),–,?,?,·,–
Cc1ccc(CN2C(=O)C3(c4ccccc42)N(c2cccc(F)c2)C(=O)CS3(=O)=O)cc1 (configuration not stated),–,–,?,–,–
Cc1ccccc1-c1noc(-c2ccc(Cl)cc2)n1,–,–,?,–,–
Cc1cc(C)c(NC(=O)Cn2c(=O)n(Cc3ccc4c(c3)OCO4)c(=O)c3ccccc32)c(C)c1,–,–,–,–,–
Oc1c(CN2CCN(c3ccccc3)CC2)cc(Br)c2cccnc12,–,4.5µM,–,?,–
COc1ccc(-c2cc(N)n(S(=O)(=O)c3ccc(F)cc3)n2)cc1OC,–,–,16µM,–,–
CC(=O)N1CCOc2ccc(S(=O)(=O)N3CCC(C(=O)Nc4ccc(C)c(C)c4)CC3)cc21,–,–,16µM,–,–
O=C(O)C(=O)Nc1cccc(C2=NN=N[N]2)c1,·,–,·,–,·
Cc1ccc(S(=O)(=O)N2CCCCC2)cc1C(=O)N(C)CC(=O)Nc1ccc(Cl)c(C(F)(F)F)c1,–,?,?,·,?
CCCOc1ccc(C2c3c(oc4ccccc4c3=O)C(=O)N2c2nnc(C(C)C)s2)cc1 (configuration not stated),–,–,–,–,–
N#Cc1nc(COc2ccccc2)oc1NCCN1CCOCC1,–,–,–,–,–
COc1ccc2cc(-c3cc(C(=O)OCC(=O)NC4CCS(=O)(=O)C4)c4ccccc4n3)ccc2c1 (configuration not stated),–,?,11.6µM,·,–
C[C@@H]1CC=CC=CC=CC=C[C@@H](O[C@@H]2O[C@H](C)[C@@H](O)[C@H](N)[C@H]2O)C[C@@H]2O[C@](O)(C[C@@H](O)C[C@@H]3O[C@@H]3C=CC(=O)O1)C[C@H](O)[C@@H]2C(=O)O,·,–,·,·,·
SMILES,Nrf2 activator,ATXN2 expr inh,Nrf2 block,S2 tox,A549 viability
CC(C)CC(COCc1ccc(Cl)cc1)N1CCN(C(=O)c2ccc(Cl)cc2Cl)CCC1=O (configuration not stated),–,?,21µM,?,?
CC(=O)OCC(=O)[C@@]1(OC(C)=O)[C@@H](C)C[C@H]2[C@@H]3C[C@H](F)C4=CC(=O)C=C[C@]4(C)[C@@]3(F)[C@@H](O)C[C@@]21C,–,–,0.0092µM,–,–
CCSc1nnc(-c2ccc(Cl)cc2Cl)o1,?,–,?,–,–
COc1cc(=O)n2c(c1C(=O)N(C)C(C)c1ccco1)CCN(C(=O)c1ccc(C(C)=O)cc1)CC2 (configuration not stated),·,·,·,–,·
COc1ccc2sc3ccccc3c(=O)c2c1OC,11.2µM,–,?,–,–
Cc1ccc2[nH]c(C(=O)NCc3nc(-c4cccc(NC(=O)c5cc(C)oc5C)c4)oc3C)cc2c1,·,·,·,–,·
Cc1cnc(C)c(-c2cc(F)cc3c2OC(CNC(=O)c2cc(Cl)ccc2F)C3)n1 (configuration not stated),·,·,·,–,·
Cc1cc(C)c(Cn2cnc(-c3ccc([N+](=O)[O-])cc3)c2)c(C)c1,–,–,21µM,–,?
COc1cc(NS(=O)(=O)c2ccc(N)cc2)nc(C)n1,·,–,·,–,·
NC(CCc1ccccc1)c1csc(NC(=O)Nc2cccc(Cl)c2)n1 (configuration not stated),–,20µM,·,28µM,·
CCOC(=O)[C@]12CCCC=C1N(Cc1ccc(Cl)cc1Cl)C(=O)[C@H](CC(=O)NCc1ccc(OC)c(OC)c1)C2,–,?,·,·,·
Clc1ccc(CSc2nnc(Cn3cnc4ccccc43)o2)cc1,–,–,8.2µM,–,–
O=C(COc1cccc(NC(=O)c2cccc([N+](=O)[O-])c2)c1)c1ccc(Br)cc1,–,?,20.6µM,?,?
COc1cc(NC(=O)CN2C(=O)CN(C)C(=O)c3ccccc32)cc(OC)c1OC,–,–,·,–,–
OC1CCN(Cc2ccc3c(c2)CN(C/C=C/c2ccco2)CCO3)CC1,·,·,·,–,·
Cc1ccc(S(=O)(=O)Nc2ccc(NS(=O)(=O)c3ccc(C)cc3)c3ncccc23)cc1,·,·,?,·,–
COc1cc(NC(=O)Nc2cccc(-c3noc(C)n3)c2)cc(OC)c1OC,–,–,·,–,–
CC1CCC2(CC1)NC(=O)N(CC(=O)Nc1cccc(S(=O)(=O)N3CCCCC3)c1)C2=O (configuration not stated),–,·,18µM,–,–
CC(=O)NC(c1ccc(C(C)C)cc1)c1ccc2cccnc2c1O (configuration not stated),–,3.16µM,–,?,–
COc1ccc2c(C)c(CC(=O)N3CCN(C(=O)C4COc5ccccc5O4)CC3)c(=O)oc2c1 (configuration not stated),–,·,23µM,–,–
O=C(NCCn1cc(SCc2ccccc2Cl)c2ccccc21)c1cccs1,–,?,16.4µM,?,–
COC(=O)C1=C[C@@H](C(=O)OC)C2C3=C(C(=O)[C@@]2(C)NC(=O)c2ccccc2)[C@H](c2ccccc2)n2c(=O)n(-c4ccccc4)c(=O)n2[C@@H]3C1 (some centres not stated),·,·,–,·,–
Cn1ccc(C(=O)NCC2CCC3(CCN(Cc4cc(F)cc(F)c4)CC3)O2)n1 (configuration not stated),·,·,·,–,·
CCOC(=O)c1ccc(NC(=O)CSc2nc3cccnc3n2C)cc1,–,–,20.6µM,–,–
O=C(NCCN1CCC(n2c(=O)[nH]c3ccccc32)CC1)c1cccc(Cl)c1,–,–,·,–,·
SMILES,Nrf2 activator,ATXN2 expr inh,Nrf2 block,S2 tox,A549 viability
CCN(CC)S(=O)(=O)c1ccc(C)c(NC(=S)N2CCN(C/C=C/c3ccccc3)CC2)c1,–,·,12µM,?,–
CCN1C(=O)Nc2cccc3cccc1c23,?,–,8.2µM,–,–
COC(=O)c1[nH]c2ccc(C)cc2c1NC(=O)CN1CCN(c2ccccc2)CC1,–,–,18µM,–,–
COc1ccc(CCN2C(=O)CN(C3CCCCCC3)C(=O)C2c2ccc(C)cc2)cc1OC (configuration not stated),–,·,·,·,–
O=C(CSc1ccc2nnc(CCNS(=O)(=O)c3ccccc3)n2n1)Nc1ccccc1C(F)(F)F,–,·,–,·,–
Cc1ccc(NC(=O)c2cc(S(=O)(=O)N3CCCCC3)ccc2N2CCOCC2)cc1,–,·,·,–,·
CO/N=C(\C(=O)O)c1csc(NC(=O)CCl)n1,·,–,·,–,·
Cc1ccc(-n2c3nc(=O)n(C)c(=O)c-3cc3ccccc32)cc1,–,–,–,·,–
COc1ccccc1CCNc1ncnc2sc(C(=O)N3CCCC3)c(C)c12,·,·,·,–,·
